From PubChem BioAssay (NCATS)
Inconclusive results are not listed. Where a call stands in place of a potency, no number is given. The source made the active and inactive calls. Unless noted, calls follow the shape of the dose curve; as a rule, active = well fitted curve in the direction sought with a large enough effect; inconclusive = small, poorly fitted or top-dose-only effect, or another doubt; inactive = no such curve, though single readings can be large; an effect the other way counts as inactive or inconclusive.

What was measured:
[1] = target: Voltage-gated inwardly rectifying potassium channel KCNH2 (Homo sapiens) (UniProt Q12809); assay: qHTS Assay for Small Molecule Inhibitors of the Human hERG Channel Activity (AID 588834);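 also: lower thallium flux fluorescence means stronger hERG block; nearly all actives have a fitted effect of over 50% in size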; also: potency is read from the fitted curve at half-maximal effect
Summary of the method: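 Cells were infected with hERG-BacMam virus for 4 hrs at room temperature, grown overnight, then seeded at 2000/well. After dye loading and roughly 10 min compound treatment, thallium influx was triggered and fluorescence recorded.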

[2] = target: Glutaminase kidney isoform, mitochondrial (Homo sapiens) (UniProt O94925); assay: qHTS for Inhibitors of Glutaminase (GLS): LOPAC Validation (AID 624146); also: nearly all actives have a fitted effect of over 60% in size; also: potency is read from the fitted curve at half-maximal effect
Summary of the method: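 Two-point fluorescence kinetic (t0, 30 min RT) for hKGA; glutamate detected via glutamate oxidase–HRP–Amplex Red. Substrate: 1 mM L-glutamine solution; buffer 45 mM KH2PO4, pH 8.2.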

[3] = qHTS of Trypanosoma Brucei Inhibitors: LOPAC Validation (AID 624147)
Summary of the method: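 Glycolytic pyruvate kinase of T. brucei was incubated with substrate, test compound and 130 uM ADP for 45 minutes at room temperature. Luminescent Kinase-Glo Plus signal was measured after 10 minutes.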

[4] = target: Glucagon-like peptide 1 receptor (Homo sapiens) (UniProt P43220); assay: qHTS of GLP-1 Receptor Agonists: LOPAC Validation (AID 624148); also: potency is read from the fitted curve at half-maximal effect
Summary of the method: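 HEK293 cells stably co-expressing a cAMP-responsive luciferase reporter and a hypersensitive GLP-1R were plated 12 h at 37 °C and exposed to compounds for 4-6 hr at 37 °C, 5% CO2. Luminescence was read 12 min after adding detection reagent.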

[5] = qHTS of Nrf2 Activators: LOPAC Validation (AID 624149)
Summary of the method: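 AREc32_Fluc cells, 1000/well, OPTI-MEM + 5% FBS, o/n 37 deg C 5% CO2; compound pin-transfer, 24 hr 37 deg C; Steady-Glo 30 min RT, luminescence read.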

[6] = HTS Assay for Allosteric Antagonists of the Human D2 Dopamine Receptor: Hit Validation in HTRF (AID 624455); also: potency is read from the fitted curve at half-maximal effect
Summary of the method: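 HTRF read-out; cells stably expressing D1 receptor; hits scored for inhibition of D1-mediated response. Primary screen: calcium flux, force-coupled inducible Hek293 Trex D2 line, antagonism vs EC80 dopamine.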

[7] = target: Luciferin 4-monooxygenase (Photinus pyralis) (UniProt P08659); assay: Biochemical firefly luciferase enzyme assay for NPC (AID 624030)
Summary of the method: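 Counter-screen for direct inhibition of the luciferase enzyme by approved-drug library compounds, run at 10 nM enzyme in 50 mM Tris acetate (final). Luminescence was read within 5 min of enzyme-buffer addition and normalized to PTC124 versus DMSO (0%).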

[8] = S16 Schwann cell PMP22 intronic element firefly luciferase assay (AID 624032)
Summary of the method: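 Rat S16 Schwann cells stably carrying a PMP22 intronic element-driven Fluc reporter were seeded overnight, then exposed to compounds for 24 h at 37 °C. Luminescence was normalized to PTC124 (positive control) and DMSO (0% activity).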

[9] = S16 Schwann cell PMP22 intronic element beta-lactamase assay (AID 624044; calls by dose curve)
Summary of the method: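 Beta-lactamase reporter under a PMP22 intronic regulatory element in stable S16 rat Schwann cells; 24 h compound exposure. 460 nm blue signal normalized between DMSO (0%) and potassium clavulanate, with 535 nm FRET tracking viability; curves classed by r2 and response.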

Sequence of Glucagon-like peptide 1 receptor (Homo sapiens) (P43220 whole entry, looked up): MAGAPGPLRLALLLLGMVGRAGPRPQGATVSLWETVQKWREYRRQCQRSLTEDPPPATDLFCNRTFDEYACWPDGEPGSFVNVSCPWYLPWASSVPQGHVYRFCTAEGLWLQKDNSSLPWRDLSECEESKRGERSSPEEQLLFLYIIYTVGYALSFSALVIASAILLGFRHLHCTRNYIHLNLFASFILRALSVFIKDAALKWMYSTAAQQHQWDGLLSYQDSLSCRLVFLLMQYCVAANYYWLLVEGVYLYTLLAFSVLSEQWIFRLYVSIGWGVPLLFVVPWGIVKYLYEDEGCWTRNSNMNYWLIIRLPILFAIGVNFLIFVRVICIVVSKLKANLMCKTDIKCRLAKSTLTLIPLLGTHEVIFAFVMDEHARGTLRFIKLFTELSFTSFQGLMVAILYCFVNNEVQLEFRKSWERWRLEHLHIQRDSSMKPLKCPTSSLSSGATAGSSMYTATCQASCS
Sequence of Voltage-gated inwardly rectifying potassium channel KCNH2 (Homo sapiens) (Q12809 whole entry, looked up): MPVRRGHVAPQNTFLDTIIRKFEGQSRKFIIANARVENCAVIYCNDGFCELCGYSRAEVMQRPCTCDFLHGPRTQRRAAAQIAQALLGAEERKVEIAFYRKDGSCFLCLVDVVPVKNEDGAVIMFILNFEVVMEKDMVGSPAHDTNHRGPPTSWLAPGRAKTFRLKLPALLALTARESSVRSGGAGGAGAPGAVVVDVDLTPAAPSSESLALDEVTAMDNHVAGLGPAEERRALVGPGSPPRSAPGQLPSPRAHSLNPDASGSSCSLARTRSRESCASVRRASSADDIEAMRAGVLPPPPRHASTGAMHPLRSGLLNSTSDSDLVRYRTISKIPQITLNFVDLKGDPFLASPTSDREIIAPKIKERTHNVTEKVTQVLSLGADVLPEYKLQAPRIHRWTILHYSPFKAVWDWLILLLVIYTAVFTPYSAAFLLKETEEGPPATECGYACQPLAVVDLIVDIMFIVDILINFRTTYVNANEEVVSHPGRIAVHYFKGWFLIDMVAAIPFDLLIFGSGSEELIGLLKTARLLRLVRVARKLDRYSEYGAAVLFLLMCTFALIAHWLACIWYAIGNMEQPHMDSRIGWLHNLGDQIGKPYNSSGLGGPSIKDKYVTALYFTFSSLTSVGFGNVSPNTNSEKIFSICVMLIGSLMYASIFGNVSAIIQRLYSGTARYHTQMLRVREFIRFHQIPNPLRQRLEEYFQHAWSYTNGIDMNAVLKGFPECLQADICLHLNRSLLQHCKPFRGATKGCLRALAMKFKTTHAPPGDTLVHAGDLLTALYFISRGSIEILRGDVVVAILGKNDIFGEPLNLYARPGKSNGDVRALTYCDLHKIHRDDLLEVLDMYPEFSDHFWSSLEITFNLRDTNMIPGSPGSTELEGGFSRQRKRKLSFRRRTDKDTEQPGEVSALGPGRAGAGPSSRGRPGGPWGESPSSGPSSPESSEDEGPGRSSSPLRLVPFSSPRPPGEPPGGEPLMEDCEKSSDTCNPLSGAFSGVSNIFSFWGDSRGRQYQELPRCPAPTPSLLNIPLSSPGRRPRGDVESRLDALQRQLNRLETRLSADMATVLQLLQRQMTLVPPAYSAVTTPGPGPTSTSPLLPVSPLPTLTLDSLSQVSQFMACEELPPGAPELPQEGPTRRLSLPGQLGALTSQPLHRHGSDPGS
Sequence of Glutaminase kidney isoform, mitochondrial (Homo sapiens) (O94925 whole entry, looked up, canonical isoform): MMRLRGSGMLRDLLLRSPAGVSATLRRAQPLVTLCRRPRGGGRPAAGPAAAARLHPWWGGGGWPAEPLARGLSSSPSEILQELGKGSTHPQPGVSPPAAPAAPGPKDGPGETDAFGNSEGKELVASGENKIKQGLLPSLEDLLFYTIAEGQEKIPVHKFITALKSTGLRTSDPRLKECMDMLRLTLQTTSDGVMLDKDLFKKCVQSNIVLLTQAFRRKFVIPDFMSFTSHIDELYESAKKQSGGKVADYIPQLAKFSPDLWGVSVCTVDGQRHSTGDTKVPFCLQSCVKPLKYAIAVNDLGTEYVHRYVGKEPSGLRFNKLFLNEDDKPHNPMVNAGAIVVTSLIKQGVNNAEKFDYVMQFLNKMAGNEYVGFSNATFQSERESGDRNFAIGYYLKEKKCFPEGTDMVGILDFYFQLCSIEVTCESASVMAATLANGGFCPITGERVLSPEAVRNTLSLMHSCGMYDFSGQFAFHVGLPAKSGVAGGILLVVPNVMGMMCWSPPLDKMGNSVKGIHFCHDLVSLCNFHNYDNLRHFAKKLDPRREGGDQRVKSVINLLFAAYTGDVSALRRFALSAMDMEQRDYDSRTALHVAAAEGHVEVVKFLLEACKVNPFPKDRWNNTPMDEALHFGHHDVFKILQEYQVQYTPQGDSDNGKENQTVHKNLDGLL

Structure (SMILES) | Potency [1] | Potency [2] | Potency [3] | Potency [4] | Potency [5] | Potency [6] | outcome [7] | outcome [8] | outcome [9]
COc1ccccc1N1CCN(CCCCN2C(=O)c3ccccc3C2=O)CC1 | 2.24 µM (active) | inactive | inactive | inactive | – | – | – | – | –
Cn1c(=O)c2[nH]c(C3CCCC3)nc2n(C)c1=O | inactive | inactive | inactive | inactive | inactive | – | – | – | –
COC(=O)C(N)Cc1ccc(Cl)cc1 (stereo not drawn) | inactive | inactive | inactive | inactive | inactive | inactive | – | – | –
CCCCCC(O)CCCC(=O)O (stereo not drawn) | inactive | inactive | inactive | inactive | inactive | – | – | – | –
O=C(O)[C@H]1NCCC[C@H]1C(=O)O | inactive | inactive | inactive | inactive | inactive | – | – | – | –
CC1CCN=C(N)S1 (stereo not drawn) | inactive | inactive | inactive | inactive | – | – | – | – | –
CCOC(=O)C12CC1/C(=N/O)c1ccccc1O2 (stereo not drawn) | inactive | inactive | inactive | inactive | inactive | – | – | – | –
CN1CCN(c2nc3cc(C(F)(F)F)ccc3n3cccc23)CC1 | 3.98 µM (active) | inactive | inactive | inactive | inactive | – | – | – | –
CSC(=N)N | inactive | inactive | inactive | inactive | inactive | inactive | – | – | –
O=C(O)/C=C/c1cnc[nH]1 | inactive | inactive | inactive | inactive | inactive | – | – | – | –
Cc1cc2c(cc1Cl)N(C(=O)Nc1ccnc3ccccc13)CC2 | inactive | 7.08 µM (active) | inactive | inactive | inactive | – | – | – | –
C#CCn1c(=O)c2c(ncn2C)n(C)c1=O | inactive | inactive | inactive | inactive | inactive | – | – | – | –
OCC1NCC(O)C(O)C1O (stereo not drawn) | inactive | inactive | inactive | inactive | inactive | – | – | – | –
CC(=O)NNC(=O)N1Cc2ccccc2Oc2ccc(Cl)cc21 | inactive | inactive | inactive | inactive | inactive | – | – | – | –
CN1CCC2(CCN3CCc4c(oc5ccccc45)C3C2)N(C)C1=O (stereo not drawn) | inactive | inactive | inactive | inactive | inactive | – | – | – | –
CNCCNS(=O)(=O)c1cccc2cnccc12 | inactive | inactive | inactive | inactive | inactive | – | – | – | –
CCCCCCCCCC[Si](C)(C)CCC(=O)NC(Cc1ccc(C)cc1)c1ccccc1 (stereo not drawn) | inactive | inactive | inactive | inactive | inactive | – | – | – | –
C[C@@]1(C2CCCC2)Cc2cc(OCC(=O)O)c(Cl)c(Cl)c2C1=O | inactive | inactive | inactive | inactive | inactive | – | – | – | –
O=c1[nH]c2cc(Cl)ccc2c(O)c1-c1ccc(Oc2ccccc2)cc1 | inactive | inactive | inactive | inactive | – | – | – | – | –
Nc1ncnc2c1ncn2C1CCCO1 (stereo not drawn) | inactive | inactive | inactive | inactive | inactive | – | – | – | –
CC(C)C[C@H](NC(=O)C1OC1C(=O)O)C(=O)NCCCCN=C(N)N (stereo partly drawn) | inactive | inactive | inactive | inactive | inactive | – | – | – | –
CCCCCCC/C=C\CCCCCCCCC(=O)O | inactive | inactive | inactive | inactive | inactive | – | – | – | –
COc1cc(CC(=O)O)ccc1O | inactive | 2.82 µM (active) | inactive | inactive | inactive | – | – | – | –

Structure (SMILES) | Potency [1] | Potency [2] | Potency [3] | Potency [4] | Potency [5] | Potency [6] | outcome [7] | outcome [8] | outcome [9]
O=[N+]([O-])c1cccc2c(Br)[nH]nc12 | inactive | inactive | inactive | inactive | inactive | – | – | – | –
COc1ccc(-c2ccc(N)[n+](CCCC(=O)O)n2)cc1 | inactive | inactive | inactive | inactive | inactive | – | – | – | –
NOCC(=O)O | inactive | inactive | inactive | inactive | inactive | – | – | – | –
Cn1c(=O)[nH]c2ncn(C)c2c1=O | inactive | inactive | inactive | inactive | inactive | inactive | – | – | –
NC(N)=[N+]1CCc2ccccc2C1 | inactive | inactive | inactive | inactive | inactive | – | – | – | –
Cn1ccnc1 | inactive | inactive | inactive | inactive | inactive | – | – | – | –
O=C1C2C=CC=CC2=NC(=S)N1CCN1CCC(=C(c2ccc(F)cc2)c2ccc(F)cc2)CC1 (stereo not drawn) | 0.316 µM (active) | inactive | inactive | inactive | inactive | – | – | – | –
COc1ccc2c(c1)CCC1C2CC[C@@]2(C)C1CC[C@@H]2NCCCCCCN1C(=O)C=CC1=O (stereo partly drawn) | inactive | inactive | inactive | inactive | inactive | – | – | – | –
N=C(N)c1ccc(N)cc1 | inactive | inactive | inactive | inactive | inactive | inactive | – | – | –
CCCn1c(=O)c2[nH]c(C3CCCC3)nc2n(CCC)c1=O | inactive | inactive | inactive | inactive | inactive | – | – | – | –
CC(N)=O | inactive | inactive | inactive | inactive | inactive | – | – | – | –
N[C@@H](CS(=O)O)C(=O)O | inactive | inactive | inactive | inactive | inactive | – | – | – | –
COc1ccccc1N1CCN(CCN(C(=O)c2ccc(F)cc2)c2ccccn2)CC1 | 11.2 µM (active) | inactive | inactive | inactive | – | – | – | – | –
N[C@H]1CONC1=O | inactive | inactive | inactive | inactive | inactive | – | – | – | –
CCCCCCCCCC(=O)NC(CN1CCOCC1)[C@H](O)c1ccccc1 (stereo partly drawn) | 12.6 µM (active) | inactive | inactive | inactive | inactive | inactive | – | – | –
O=C(O)CCC(=O)N1CCCC1C(=O)O (stereo not drawn) | inactive | inactive | inactive | inactive | inactive | inactive | – | – | –
CC(N)(Cc1ccc(O)cc1)C(=O)O (stereo not drawn) | inactive | inactive | inactive | inactive | inactive | inactive | – | – | –
CCCn1c(=O)c2[nH]c(-c3ccc(S(=O)(=O)O)cc3)nc2n(CCC)c1=O | inactive | inactive | inactive | inactive | inactive | inactive | – | – | –
C=C(C)C1CC=C(C(=O)O)CC1 (stereo not drawn) | inactive | inactive | inactive | inactive | inactive | inactive | – | – | –
Nn1nnc2ccccc21 | inactive | inactive | inactive | inactive | inactive | inactive | – | – | –
C#CC(N)CCC(=O)O (stereo not drawn) | inactive | inactive | inactive | inactive | inactive | inactive | – | – | –
CC(N)=NCCCC[C@@H](N)C(=O)O | inactive | inactive | inactive | inactive | inactive | inactive | – | – | –

Structure (SMILES) | Potency [1] | Potency [2] | Potency [3] | Potency [4] | Potency [5] | Potency [6] | outcome [7] | outcome [8] | outcome [9]
O=C1NC(=O)c2cc(Nc3ccccc3)c(Nc3ccccc3)cc21 | 12.6 µM (active) | 2.51 µM (active) | inactive | inactive | inactive | inactive | – | – | –
NC(N)=NC(N)=Nc1ccccc1 | inactive | inactive | inactive | inactive | inactive | inactive | – | – | –
C=CC1(C)CC(=O)C2(O)C(C)(O1)C(OC(C)=O)C(O)C1C(C)(C)CCC(O)C12C (stereo not drawn) | inactive | inactive | inactive | 1.03 µM (active) | inactive | 0.517 µM (active) | – | – | –
NC1C=CC=C(C(=O)O)C1 (stereo not drawn) | inactive | inactive | inactive | inactive | inactive | inactive | – | – | –
Nc1ccc(N2C(=O)c3ccccc3C2=O)c(Cl)c1 | inactive | inactive | inactive | inactive | inactive | inactive | – | – | –
NC(=Nc1ccccc1)NC(=O)c1nc(Cl)c(N)nc1N | 14.1 µM (active) | inactive | inactive | inactive | inactive | inactive | – | – | –
O=C1OC(=O)C2C3CCC(O3)C12 (stereo not drawn) | inactive | inactive | inactive | inactive | inactive | inactive | – | – | –
NC1(C(=O)O)CCc2cc(C(=O)O)ccc21 (stereo not drawn) | inactive | inactive | inactive | inactive | inactive | inactive | – | – | –
NC(=O)CC[C@H](N)C(=O)O | inactive | inactive | inactive | inactive | inactive | inactive | – | – | –
NCCCCN=C(N)N | inactive | inactive | inactive | inactive | inactive | inactive | – | – | –
CC1C(=O)N(C)C(=O)c2nc[nH]c21 (stereo not drawn) | inactive | inactive | inactive | inactive | inactive | inactive | – | – | –
N#Cc1cc2nc(O)c(O)nc2cc1[N+](=O)[O-] | inactive | inactive | inactive | inactive | inactive | inactive | – | – | –
O=c1onc2cnc3ccccc3n12 | inactive | 7.08 µM (active) | inactive | inactive | inactive | inactive | – | – | –
CCSC(=N)N | inactive | inactive | inactive | inactive | inactive | inactive | – | – | –
O=C(O)c1cccnc1C(=O)O | inactive | inactive | inactive | inactive | inactive | inactive | – | – | –
N=C(N)SCCc1cnc[nH]1 | inactive | inactive | inactive | inactive | inactive | inactive | – | – | –
COC(=O)C(C)(N)Cc1ccc(O)cc1 (stereo not drawn) | inactive | inactive | inactive | inactive | inactive | inactive | – | – | –
Cc1ccc([N+](=O)[O-])cc1S(=O)(=O)N(C)C | inactive | inactive | inactive | inactive | inactive | inactive | – | – | –
O=c1[nH]c2ccccc2c2ccccc12 | inactive | inactive | inactive | inactive | inactive | inactive | – | – | –
CC(C)C[C@H](NC(=O)[C@H](O)[C@H](N)Cc1ccccc1)C(=O)O | inactive | inactive | inactive | inactive | inactive | inactive | – | – | –
N[C@H](C(=O)O)[C@H]1C[C@@H]1C(=O)O | inactive | inactive | inactive | inactive | inactive | inactive | – | – | –
